Assay results as given in PubChem BioAssay.
Active and inactive are the calls of the source. Unless noted, the rule behind the calls is not given here.

Legend:
[1] = tested on: XIP peptide (Xip251-270) binding; experiment: small-molecule binders of XIP peptide, primary screen, biochemical, small-molecule microarray, fluorescence 635/667 nm, 0.1 µg/mL protein (AID 1182); settings: fluorescent protein binding, 635 nm, higher = more signal, called active from +8 up or from −8 down
XIP peptide (Xip251-270) = experiment: small-molecule binders of XIP peptide, primary screen, biochemical, small-molecule microarray, fluorescence 635/667 nm, 0.5 µg/mL protein (AID 1183); settings: small-molecule microarray binding, fluorescence 635 nm; higher = more signal
[2] = Plasmodium falciparum growth inhibition, primary screen, strain 3D7, DAPI fluorescence, 100 nL (AID 1184);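 note: parasites grown inside human red blood cells in medium with human serum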; settings: P. falciparum 3D7 growth, 3 d, higher = more signal
[3] = target: Homeobox protein Hox-A13 (Mus musculus) (UniProt Q62424); experiment: inhibitors of HoxA13-DNA binding, primary screen, biochemical, fluorescence polarization, labeled oligonucleotide (AID 1185); settings: 15 min, higher = more signal, called active from +8 up or from −8 down
Sequence of Homeobox protein Hox-A13 (Mus musculus) (Q62424 whole entry, looked up): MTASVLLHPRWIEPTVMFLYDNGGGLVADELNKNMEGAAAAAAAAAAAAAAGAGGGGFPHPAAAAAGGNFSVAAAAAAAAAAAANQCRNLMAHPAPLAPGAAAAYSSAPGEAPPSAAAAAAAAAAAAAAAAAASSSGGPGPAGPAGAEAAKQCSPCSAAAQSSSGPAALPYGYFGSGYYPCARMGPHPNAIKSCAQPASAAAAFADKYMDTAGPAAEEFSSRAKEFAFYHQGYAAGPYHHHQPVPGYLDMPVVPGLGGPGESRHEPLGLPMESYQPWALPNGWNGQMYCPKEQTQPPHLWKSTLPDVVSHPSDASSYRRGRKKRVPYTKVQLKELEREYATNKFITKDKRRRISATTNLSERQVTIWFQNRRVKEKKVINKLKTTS

[4] = inhibitors of hydroxyurea-induced Chk1 phosphorylation, primary screen, imaging, HeLa, phospho-Chk1 antibody, percent positive cells (AID 1186); settings: hydroxyurea-induced phospho-Chk1 immunofluorescence imaging, higher = more signal
[5] = inhibitors of hydroxyurea-induced Chk1 phosphorylation, primary screen, imaging, HeLa, phospho-Chk1 nuclear intensity (AID 1187); settings: hydroxyurea-induced phospho-Chk1 immunofluorescence imaging, higher = more signal

COCCOC(=O)N1C(=O)[C@@]2(c3cc(C#CCNC(N)=O)ccc31)[C@H](C(=O)N1CCN(c3ncccn3)CC1)[C@H]1C(=O)O[C@H](c3ccccc3)[C@H](c3ccccc3)N1[C@@H]2c1ccccc1OCCO
composite z-score [1]: 1.56 (inactive) | composite z-score (XIP peptide (Xip251-270)): 0.588 | z-score [2]: -2.4 | z-score [3]: -1.39 (inactive) | z-score [4]: 0.197 (inactive) | z-score [5]: 0.886 (inactive)

COc1ccc([Si](C)(C)[C@@H]2[C@@H](CC(=O)N(CCO)Cc3ccccc3)O[C@]3(C(=O)N(C)c4ccccc43)[C@H]2C)cc1
composite z-score [1]: 1.74 (inactive) | composite z-score (XIP peptide (Xip251-270)): 0.626 | z-score [2]: -1.55 | z-score [3]: -6.65 (inactive) | z-score [4]: -0.36 (inactive) | z-score [5]: -1.47 (inactive)

CCOC(=O)C1=CCC(c2ccc(C#N)cc2)N(S(=O)(=O)c2ccc(C)cc2)C1 (stereo not drawn)
composite z-score [1]: 1.79 (inactive) | composite z-score (XIP peptide (Xip251-270)): 0.766 | z-score [2]: -1.33 | z-score [3]: -3.74 (inactive) | z-score [4]: -0.308 (inactive) | z-score [5]: -1.22 (inactive)

C=C(COC)C(=O)CC[C@H](OC(C)=O)c1cccc(OCCO)c1
composite z-score [1]: 0.623 (inactive) | composite z-score (XIP peptide (Xip251-270)): -0.762 | z-score [2]: -2.3 | z-score [3]: -4.76 (inactive) | z-score [4]: 0.305 (inactive) | z-score [5]: -0.0656 (inactive)

CN(C)CCCCCCNC(=O)[C@H]1C[C@H]2C(=O)N[C@@H](CCCCN)C(=O)N2[C@H]1c1ccc(O)cc1
composite z-score [1]: 5.07 (inactive) | composite z-score (XIP peptide (Xip251-270)): 0.937 | z-score [2]: -0.511 | z-score [3]: -0.281 (inactive) | z-score [4]: -0.111 (inactive) | z-score [5]: 0.501 (inactive)

COc1c(C)cc(-c2cc3c(c(-c4ccc(Oc5ccccc5)cc4)n2)[Si](C(C)C)(C(C)C)OC3)cc1C
composite z-score [1]: -0.631 (inactive) | composite z-score (XIP peptide (Xip251-270)): -0.466 | z-score [2]: -0.898 | z-score [3]: -0.746 (inactive) | z-score [4]: 0.621 (inactive) | z-score [5]: 0.37 (inactive)

CN1C(=O)C2C(C1=O)C1C=C(CCCO)C2C(c2cccs2)N1C (stereo not drawn)
composite z-score [1]: -0.119 (inactive) | composite z-score (XIP peptide (Xip251-270)): -0.0427 | z-score [2]: 0.404 | z-score [3]: -9.72 (active) | z-score [4]: 0.207 (inactive) | z-score [5]: -0.0851 (inactive)

COCC(=C=CC[C@H](O)c1ccc(OCCO)cc1)C[C@H](O)c1cc(Cl)cc(Cl)c1O
composite z-score [1]: 0.423 (inactive) | composite z-score (XIP peptide (Xip251-270)): 0.161 | z-score [2]: -1.55 | z-score [3]: -4.13 (inactive) | z-score [4]: -0.559 (inactive) | z-score [5]: 0.56 (inactive)
